Experimental data reported in PubChem BioAssay (NCI).
About 83,000 compounds went through this panel and 20% of them were active in at least one assay; those are over-represented in the sample as a whole.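 Percent growth is the endpoint: 0 to 100 indicates growth inhibition (40 means 60% inhibition), 0 means no net growth, and negative values indicate cell death.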 Values without a mark were called inactive. Calls of active or inactive are those of the source. How the source made its calls: active means growth percent below 10; inactive means the rest.

How the values were obtained:
Test in all cases: NCI-60 one-dose screen, 48 h (100 = growth as untreated, 0 = no growth, -100 = all killed)
Conditions in all cases: 10 µM unless noted
[1] = tested on: T-47D breast
[2] = tested on: BT-549 breast
[3] = tested on: MDA-MB-435 melanoma
[4] = tested on: SW-620 colon
[5] = tested on: MCF7 breast
[6] = tested on: HCT-116 colon
[7] = tested on: HCC-2998 colon
[8] = tested on: KM12 colon

Structure (SMILES) | growth [1] | growth [2] | growth [3] | growth [4] | growth [5] | growth [6] | growth [7] | growth [8]
N=c1ccc2nc3c(cc(N)c4ccccc43)oc-2c1 | -80.1% (active) | -13.2% (active) | -86.1% (active) | -79.6% (active) | -62.3% (active) | -96.1% (active) | -96.8% (active) | -94.9% (active)
COc1cc2ncnc(Nc3ccc(OCc4cccc(F)c4)c(Cl)c3)c2cc1NC(=O)C1CCCC1 | 24.9% | 103% | 89.4% | 98.4% | 84.4% | 83.4% | 103% | 94.9%
CCNCCCn1c2c(c3ccc([N+](=O)[O-])cc3c1=O)C(=O)c1cc(OC)cnc1-2 | -12.9% (active) | -16.2% (active) | -54.4% (active) | -27% (active) | -3.1% (active) | -69.8% (active) | -8.05% (active) | -3.89% (active)
C=C(C)[C@@H]1CC[C@]2(C(=O)O)CC[C@]3(C)[C@H](CC[C@@H]4[C@@]5(C)C/C(=C/c6ccc(OC)cc6)C(=O)C(C)(C)[C@@H]5CC[C@]43C)[C@@H]12 | 13.3% | 26.2% | 30.3% | 21.9% | 5.66% (active) | 5.84% (active) | 21.7% | 21.3%
COc1cc2c3c(c4c5ccccc5[nH]c4c2c(OC)c1OC)C(=O)N(O)C3=O | 19.5% | 46.2% | 56.1% | 49% | 20.4% | 16.8% | 55.3% | 53.7%
COc1cc(-c2cc(-c3nc4ccccc4[nH]3)[nH]n2)cc(OC)c1OC | 6.65% (active) | 36.4% | 19.2% | 59.4% | 44.2% | 38.7% | 71.4% | 27%
O=C1C(=O)c2ccccc2C(O)=C1CCCc1ccc(C2CCCCC2)cc1 | 44% | 52.6% | 53.7% | 36.8% | 32.9% | 19.4% | 29.5% | 24.2%
Cn1cc(-c2csc(-c3cn(CCCN4CCCCC4)c4ccccc34)n2)c2cccnc21 | 92.5% | 72.7% | -87.7% (active) | -65.3% (active) | -77.2% (active) | -95% (active) | 99% | -62.8% (active)
O=S(=O)(NCCCNc1cc(-c2cn(-c3ccccc3)nc2-c2cccc(O)c2)ccn1)c1ccc(F)cc1 | 14.8% | 40.6% | 38.9% | 30.1% | 27.2% | 23% | -34.8% (active) | 24.2%
Cn1c(=O)c2c(ncn2CCC(=O)Nc2ccc(F)cc2)n(C)c1=O | 94.1% | 90.3% | 110% | 106% | 100% | 87.7% | 115% | 103%
N#C/C(=C\c1ccc(-c2cccc(C(F)(F)F)c2)o1)c1nc(-c2ccco2)cs1 | -17.6% (active) | 97% | 102% | 104% | 22.4% | 91.7% | 29.5% | 65.5%
Nc1ncnc2nc(Br)[nH]c12 | 89.4% | 95.6% | 104% | 106% | 99.9% | 92.4% | 109% | 102%
CC(=O)c1c(C)[nH]c(-c2nc3ccc(N4CCN(C)CC4)cc3[nH]2)c1-c1ccc(N(C)C)cc1 | 23.8% | 51.6% | 27.1% | 56.8% | 8.22% (active) | 23.2% | 30.3% | 37.2%
CN(C)c1ccc(-c2ccc(-c3ccc(C(=N)N)c(F)c3)s2)cc1 | -60.3% (active) | 95.7% | -95.4% (active) | -75% (active) | -69.7% (active) | -89.3% (active) | -95.4% (active) | -87.9% (active)
O=P(O)(c1ccccc1)c1ccccc1I | 84.5% | 100% | 104% | 94.9% | 96.6% | 76.7% | 107% | 103%
COC(=O)c1cc(=O)nc(N/N=C/c2ccc(C)cc2)s1 | 105% | 99.6% | 115% | 106% | 89.9% | 105% | 106% | 110%
Cc1cc(Cl)nc(N(CCNc2ccnc3cc(Cl)ccc23)Cc2ccco2)n1 | -14.7% (active) | 54.7% | 41.9% | 28% | 22.7% | 13.6% | 91.1% | 59.5%
Cc1ccc(-c2nn(Cc3cn(-c4cc(C)nc5ccccc45)nn3)c3ncnc(N)c23)cc1 | 19.6% | 64.4% | 50.2% | 82.4% | 34.6% | 53.8% | 76.4% | 74.4%
c1ccc2[nH]c(-c3ccc(Nc4nc(N5CCCCC5)nc(N5CCOCC5)n4)cc3)nc2c1 | 23.4% | 23.1% | -27.3% (active) | 5.3% (active) | 3.49% (active) | 9.65% (active) | -1.07% (active) | 14.3%
CC(C)C[C@@H](NC(=O)[C@@H](Cc1ccccc1)NC(=O)c1cnccn1)B1O[C@H]2[C@H](O)[C@@H](C(=O)NCCCC[C@@H]3NC(=O)[C@@H](Cc4ccccc4)NC(=O)[C@H](CC(=O)O)NC(=O)CNC(=O)[C@H](CCCN=C(N)N)NC3=O)O[C@@H](CN)[C@H]2O1 | -70.4% (active) | -66.1% (active) | -78.1% (active) | -47.7% (active) | -17.1% (active) | -50% (active) | -78.9% (active) | -43.9% (active)
N#Cc1c(-c2ccco2)nc2c(c(-c3ccccc3)nn2-c2ccccc2)c1-c1ccc(O)cc1 | 18.5% | 64.7% | 62.1% | 48% | 47.3% | 36.9% | 91.5% | 43%
Cn1cc(-c2csc(-c3cn(CCCN4CCCCC4)c4ccc(Br)cc34)n2)c2cccnc21 | 21.8% | 70.9% | -69.5% (active) | -74.3% (active) | -64.6% (active) | -89.5% (active) | 85.5% | 9.18% (active)
CCN(CC)C(=O)CCCCCn1c2ccccc2c2c3c(c4c5ccccc5[nH]c4c21)C(=O)N(O)C3=O | 28.2% | 56.8% | 25.3% | 70.1% | 18.5% | 37.8% | 44% | 30.8%
COC(c1ccccc1)(c1ccccc1)c1ccccc1 | 87.1% | 95.7% | 108% | 99.1% | 115% | 104% | 142% | 82.2%
N#Cc1c(-c2ccc(O)cc2)c2c(N)nn(-c3ccccc3)c2[nH]c1=O | 112% | 111% | 108% | 102% | 101% | 108% | 110% | 102%
Cn1cccc1/C=C1/SC(=S)N(CCc2ccc(O)cc2)C1=O | 42% | 41.4% | -27.9% (active) | 31.6% | 33.8% | 21.4% | 77.4% | 40.5%
C[C@@H](Oc1ccc(C(=O)NS(=O)(=O)C(C)(C)C)cc1C(F)(F)F)c1ccc(Oc2ccccc2)cn1 | 39% | 27.6% | -50.1% (active) | 23.3% | 15% | 25.5% | 61.1% | 28.3%
CCOC(=O)c1ccc2c(c1)[n+](=O)c(C(=O)C1CCCS1)c(C(F)(F)F)n2[O-] (configuration not stated) | -70.5% (active) | -93.4% (active) | -80.5% (active) | -82.4% (active) | -68.1% (active) | -96.2% (active) | -89% (active) | -90.4% (active)
NCCn1cc(-c2nc(-c3c[nH]c4ncccc34)cs2)c2cc(Br)ccc21 | 44.8% | 97.8% | 84.8% | 7.12% (active) | 30.7% | 66.6% | 100% | 65.2%
